Bioassay records as filed in PubChem.
CHX counter: affects cycloheximide protein synthesis inhibition readout, counter-screen; cell reporter, cycloheximide protein synthesis inhibition counterscreen; max response, %; 300,000 tested, 12% active; AID 2314; in the data active = max response mostly above about 13%, no sharp cut-off; inactive = mostly below about 14%; also: read at 38.3 µM for the half of the compounds with a filed dose; 0% is about no effect
LmPK inh: inhibitors of Leishmania mexicana pyruvate kinase; purified LmPK, Kinase-Glo ATP luminescence, 1 h; 290,000 tested, 0.37% active; AID 1721; Potency, µM (titrated, usually from 57.5 µM), without a hit: at the highest dose activity change, negative = inhibition, most hits filed as inhibitors; also: potency is read from the fitted curve at half-maximal effect; % is scaled to controls: 0 for no effect and ±100 for the full control effect
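ATP generated from ADP (0.1 mM) and PEP (0.5 mM) by 0.1 nM LmPK over 1 h at room temperature (pH 7.2 imidazole buffer) was detected by coupled luciferase luminescence. Values were normalized to uninhibited and no-enzyme wells.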
Shiga inhibitor: inhibitors of Shiga toxin in Vero cells | Vero cells, Shiga toxin protein synthesis inhibition reporter | AID 2315 | inhibition, % at 38.7 µM | 290,000 tested, 9.2% active; in the data active = inhibition mostly above about 28%, no sharp cut-off; inactive = mostly below about 43%; also: 0% is about no effect
TbPYK inhibitor: inhibitors of Trypanosoma brucei pyruvate kinase. TbPYK enzyme, Kinase-Glo Plus ATP luminescence, 45 min. Potency, µM (highest dose often 76.8 µM), without a hit: top-dose activity, negative = inhibition, hits mostly inhibitors. 410,000 tested, 0.12% active. Q57TT1. AID 624173; also: potency is read from the fitted curve at half-maximal effect; % is scaled to controls: 0 for no effect and ±100 for the full control effect; nearly all actives have a fitted effect of over 50% in size
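Screened from lowest to highest concentration, compounds were pinned into TbPYK/substrate mixtures, and ADP (130 uM final) was added. Plates sat at room temperature for 45 min prior to Kinase-Glo Plus detection by luminescence.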
Sm TGR inh: inhibitors of Schistosoma mansoni thioredoxin glutathione reductase. purified TGR, DTNB reduction, TNB absorbance 405 nm. Potency, µM (top dose mostly 114 µM), for the others: at the top dose activity change, negative = inhibition, usual class: inhibitors. 360,000 tested, 3% active; also: potency is read from the fitted curve at half-maximal effect; % is scaled to controls: 0 for no effect and ±100 for the full control effect; nearly all actives have a fitted effect of over 60% in size
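First, TGR (20 nM dispensed) and NADPH were mixed with compound. Second, a 15 min room-temperature incubation followed. Third, further NADPH and then DTNB were added to start the reaction. Finally, TNB absorbance was monitored kinetically.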
FBPA Giardia inh: inhibitors of Giardia lamblia fructose-1,6-bisphosphate aldolase. purified Giardia FBPA. Potency, µM (series often up to 59.6 µM), inactives show top-dose activity, negative = inhibition, hits mostly inhibitors. 290,000 tested, 0.71% active. AID 2451; also: potency is read from the fitted curve at half-maximal effect; % is scaled to controls: 0 for no effect and ±100 for the full control effect; nearly all actives have a fitted effect of over 55% in size
Target sequence (A8B2U2 whole entry, looked up): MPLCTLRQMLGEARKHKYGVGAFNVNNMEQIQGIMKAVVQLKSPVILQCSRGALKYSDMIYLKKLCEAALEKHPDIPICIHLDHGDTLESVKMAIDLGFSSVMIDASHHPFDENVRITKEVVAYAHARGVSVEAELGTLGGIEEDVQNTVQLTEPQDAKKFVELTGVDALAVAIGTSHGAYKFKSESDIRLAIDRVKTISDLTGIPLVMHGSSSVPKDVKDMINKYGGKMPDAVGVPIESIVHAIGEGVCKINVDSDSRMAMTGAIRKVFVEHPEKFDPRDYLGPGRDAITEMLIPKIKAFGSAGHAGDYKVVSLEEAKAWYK
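40 nM FBPA preincubated 10 min at RT with compound (up to 57.5 uM final), then substrate plus GAPDH/TPI/NAD/arsenate coupling and diaphorase/resazurin added. Fluorescence read after 20 min at RT, 525/598 nm.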
* hit, by the source's call; ? = inconclusive; nt = not tested or not shown; + = active, no number; [ ] = another dose, or the depositor's remark. The entries come from a sample that favours hits as a whole. Unless noted, calls follow the shape of the dose curve; as a rule, active = well fitted curve in the direction sought with a large enough effect; inconclusive = small, poorly fitted or top-dose-only effect, or another doubt; inactive = no such curve, though single readings can be large; an effect the other way counts as inactive or inconclusive.

SMILES	CHX counter	LmPK inh	Shiga inhibitor	TbPYK inhibitor	Sm TGR inh	FBPA Giardia inh
COc1ccc(C#Cc2ccc3c(=O)c4ccccc4n(C)c3c2)cc1	4.3	-4.7%	17.2	7.5%	-26.7%	3.3%
O=C(OC1CCCCC1)c1cc2ccccc2oc1=O	42.7*	-15.2%	79.2*	-8.0%	-10.2%	3.4%
Cc1nc2sc(-c3ccccc3)cc2c(=O)n1N	44.3*	7.08µM*	56.4*	?	3.8%	2.4%
COC(=O)C1=C(C(=O)OC)[C@@H]2N(Cc3ccccc3)c3ccccc3[C@@]23C[C@@H](C(=O)OC)N(S(=O)(=O)c2c(C)noc2C)C3=N1	nt	-8.8%[11.5 µM]	nt	nt	nt	-0.5%[12.9 µM]
Cc1cc(/C=C2/NC(=O)NC2=O)c(C)n1-c1ccccn1	19.0*	2.5%	18.5	-12.3%	-0.7%	-7.6%
O=c1[nH]c(/C=C/c2ccccc2Cl)nc2ccccc12	40.1*	-10.4%	106.1*	2.4%	-2.5%	2.5%
Cc1nc2ccccc2c(=O)n1-c1cccc(NC(=O)c2cccs2)c1	nt	nt	nt	5.5%	3.6%	nt
Cc1ccc(SCc2ccc(C(=O)Nc3nccs3)o2)cc1	38.3*	-9.6%	80.9*	3.4%	0.9%	-3.4%
Cc1ccc2[nH]c(=O)c3cc(C(=O)N(C)Cc4ccco4)sc3c2c1	23.3*	17.8%	48.0	-0.1%	11.9%	-5.9%
CC[C@H](C)[C@H](NC(=O)[C@@H](NC(=O)[C@@H](NC(=O)[C@H](CCC(=O)O)NC(=O)[C@H](CCC(=O)O)NC(=O)[C@H](CCC(=O)O)NC(=O)[C@H](C)NC(=O)[C@@H](N)CC(C)C)C(C)C)C(C)C)C(=O)N[C@@H](CCCNC(=N)N)C(=O)N[C@@H](CO)C(=O)N[C@@H](C)C(=O)N[C@@H](CC(N)=O)C(=O)N[C@@H](Cc1ccccc1)C(=O)N[C@H](C(=O)N[C@@H](CC(=O)O)C(=O)N[C@@H](CC(N)=O)C(=O)O)[C@@H](C)O	-1.6	nt	-2.0	nt	nt	-1.9%
Clc1cccc(-c2ccc3ncnc(NCc4ccc5c(c4)OCO5)c3c2)c1	nt	nt	nt	nt	4.2%	nt
CCCN(CCC)S(=O)(=O)c1ccc(C(=O)Nc2cc3oc4ccccc4c3cc2OC)cc1	18.9*	-0.1%	-11.4	-3.5%	-5.3%	-1.3%
O=C(Cc1ccccc1)Nc1ncccc1Cl	nt	nt	nt	2.9%	nt	nt
CCOC(=O)c1ccc(N2C(=O)c3[nH]nc(-c4ccc(OCC)cc4)c3C2c2cccs2)cc1 (stereo unspecified)	nt	nt	nt	-0.2%	-0.4%	nt
COc1ccc(-c2csc(-c3ccccc3)n2)c(OC)c1	53.1*	2.2%	114.7*	-1.8%	6.1%	-0.3%
NC(N)=NS(=O)(=O)c1ccc(N/C=C/C(=O)c2ccc(Cl)c(Cl)c2)cc1	2.3	-1.2%	-10.0	-6.3%	-21.8%	2.6%
COc1ccc(C(=O)/C=C/Nc2ccc(C)cn2)cc1OC	38.0*	-8.2%	75.4*	0.4%	-4.6%	0.3%
CCNC(=O)C1(C)CCCN(C(=O)c2nc(C)oc2C)C1 (stereo unspecified)	nt	nt	nt	-7.3%	nt	nt
CCOC(=O)C1=CCC(c2ccccc2)N(S(=O)(=O)c2ccccc2C)C1 (stereo unspecified)	nt	nt	nt	0.9%	nt	nt
Cc1ccc(OCC(=O)Nc2ccc3c(c2)nc(CCNC(=O)c2ccco2)n3C)cc1	nt	nt	nt	-1.9%	-3.3%	nt
CN(C)Cc1c(C(=O)N/N=C/CCc2ccccc2)nnn1-c1nonc1N	8.1	-3.3%	14.8	0.4%	2.3%	10.5%
COCCN1CN=C(Nc2nc3ccccc3s2)NC1	20.7*	5.3%	30.9*	6.0%	17.4%	-0.2%
CCOCCCNC(=O)c1cccc(OC2CCN(S(C)(=O)=O)CC2)c1	30.3*	-1.7%	35.1*	-1.1%	7.8%	7.3%
Cc1ccc(CN2CCNC(=O)C2CC(=O)NCCCn2ncc3ccccc32)o1 (stereo unspecified)	-2.2	8.1%	-8.9	-2.2%	25.1µM*	-4.3%
C=CCNC(=S)NNC(=O)COc1ccc(Cl)cc1Cl	10.8	1.9%	21.0	-20.9%	-17.8%	10.6%
SMILES	CHX counter	LmPK inh	Shiga inhibitor	TbPYK inhibitor	Sm TGR inh	FBPA Giardia inh
CCN(CC)C(=O)C1=C(C)N(CCCN2CCCC2=O)C(=O)C(CC(=O)NC(c2ccccc2)c2ccccc2)C1 (stereo unspecified)	nt	nt	nt	-7.8%	nt	nt
O=C(NC(=S)Nc1cccc2c(O)cccc12)c1ccco1	25.8*	-3.2%	108.6*	-2.1%	25.1µM*	?
NC(=O)c1ccc(N=Nc2c(O)c3ccccc3[nH]c2=O)cc1	1.4	2.4%	4.3	nt	-1.7%	-9.8%
O=C(Nc1ccccc1Cl)OC1CN2CCC1CC2 (stereo unspecified)	11.9	-5.0%	7.8	2.1%	5.4%	-1.7%
O=C(Nc1ccc(N2CCOCC2)c(F)c1)c1cccs1	43.6*	-29.7%	52.8*	-8.1%	-0.1%	-8.8%
Cn1c(CNc2ccc(F)cc2)nc2ccccc21	34.3*	?	71.4*	-5.4%	1.5%	12.5%
CC(/C=N/NC(=O)c1nnn(-c2nonc2N)c1C(C)C)=C\c1ccco1	39.8*	0.9%	4.7	0.0%	?	-8.0%
O=C(Nc1nc2ccc(F)cc2s1)C1=NN(c2ccccc2)C(=O)CC1	35.1*	-0.4%	66.7*	2.8%	1.2%	-6.9%
Cc1nc(-c2coc3cc(C)c(N=O)c(O)c3/c2=N\N)cs1	-1.1	2.9%	1.7	-13.1%	-7.4%	-10.6%
O=C(NCC(O)c1ccccc1)c1ccc(Cl)c(S(=O)(=O)N2CCCCC2)c1 (stereo unspecified)	20.4	-0.5%	13.2	6.5%	3.9%	6.2%
CCn1c(SCC(=O)NC(C)C)nnc1-c1cccs1	2.6	-0.8%	16.4	-4.1%	-15.8%	-2.4%
CSCC[C@H](NC(=O)CN)C(=O)N[C@@H](CC(=O)O)C(=O)N[C@@H](CO)C(=O)N[C@@H](CC(C)C)C(=O)N[C@@H](C)C(=O)N[C@@H](Cc1ccccc1)C(=O)N[C@@H](CO)C(=O)NCC(=O)NCC(=O)N[C@@H](CC(C)C)C(N)=O	6.2	nt	-4.3	nt	nt	5.2%
Cc1cc(C(=O)COc2ccc(C#N)cc2)c(C)n1C1CC1	nt	nt	nt	4.0%	-21.5%	nt
COC(=O)c1ccccc1NC(=O)C1COc2ccccc2O1 (stereo unspecified)	54.6*	2.4%	122.1*	2.1%	5.8%	2.2%
CC12CCC(C(=O)Nc3ccc4c(c3)OCCO4)(OC1=O)C2(C)C (stereo unspecified)	46.7*	8.2%	94.5*	-18.2%	-6.9%	-0.7%
O=C(N=Nc1c(O)[nH]c2ccccc12)c1ccco1	45.1*	25.1µM*	65.1*	7.8%	3.7%	-21.4%
C/C(CCN1CCCCc2nc(C)c(C)cc21)=N\OC[C@@H](C)[C@H](OCc1ccccc1)C(C)C	nt	nt	nt	nt	nt	0.4%[12.9 µM]
Cc1ccc(C(=O)NCc2ccccn2)cc1Cl	25.2*	-3.3%	36.0*	4.3%	0.9%	6.0%
CCn1ncc(C(=O)Nc2cc(C)on2)c1C	47.3*	3.1%	38.0	-10.2%	-0.4%	4.5%
COc1ccccc1C(CNC(=O)c1oc2ccccc2c1C)N1CCCC1 (stereo unspecified)	nt	nt	nt	-4.9%	31.6µM*	nt
COC(=O)c1ccccc1NC(=O)Cn1nc(C(F)(F)F)c2c1CCCC2	nt	nt	nt	3.9%	5.4%	nt
Cc1cc(C)n(-c2ccc(C(=O)Nc3cccnc3Cl)cc2)n1	5.3	11.3%	13.5	0.4%	6.9%	-13.2%
NC(=O)C1CCN(c2nc(-c3cccs3)cs2)CC1	nt	nt	nt	-18.3%	-24.5%	nt
CC(C)N1CCc2c(sc(NC(=S)NC(=O)c3ccccc3)c2C#N)C1	44.6*	1.8%	39.4*	-0.2%	-16.2%	?
